Measured values published in PubChem BioAssay (EPA / NIEHS).
“And” between values parts separate entries of the source, which are not always exact repeats. Equal entries are not always repeated. Inconclusive results are not listed. Where a structure was tested more than once in an assay, its records may differ in their call. The source made the active and inactive calls. Rule for the calls, unless noted: active = hit-call score of the fitted dose curve at least 0.9, where 1 is the maximum; inactive = score below 0.9.

How the values were obtained:
[1] = APR_HepG2_CellCycleArrest_1hr: Apredica 1-hour HepG2 Assay for Cell Cycle Arrest (AID 2282666); settings: high-content imaging, actives raise or lower the signal
Method in brief: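 Cell cycle arrest scored from nuclear DNA content (Hoechst 33342) using high-content imaging of fixed HepG2 cells after 1 h treatment across 0.39–200 uM, in duplicate. Gain or loss fitted relative to 0.5% DMSO.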

[2] = ACEA_ER_80hr: ACEA Biosciences xCELLigence Real-Time Cell Analysis on Estrogen Receptor Agonism for Proliferation (AID 2282667; active = hit-call score of the fitted dose curve at least 0.9, where 1 is the maximum); settings: T47D proliferation, impedance (xCELLigence), 80 h
Method in brief: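 T47D human breast cells were seeded on electrode plates, monitored overnight, then exposed continuously to compounds in eight-point 1:4 dilutions from 100 uM (max 0.5% DMSO). Impedance-based growth was read at 80 h, fitted upward relative to DMSO.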

[3] = APR_HepG2_CellLoss_1hr: Apredica 1-hour HepG2 Assay for Cell Loss (AID 2282668); settings: high-content imaging;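 note: curves fitted both ways against DMSO so gain or loss of cells counts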
Method in brief: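 Cell number comes from high-content imaging of Hoechst-labelled nuclei in fixed HepG2 cells. Cells were exposed for 1 h to ten concentrations from 0.39 to 200 uM in 0.5% DMSO. Gain or loss was fitted against DMSO controls.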

[4] = APR_HepG2_NuclearSize_1hr: Apredica 1-hour HepG2 Assay for Nuclear Size (AID 2282670); settings: high-content imaging, actives raise or lower the signal
Method in brief: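 Nuclear size measured by high-content imaging of Hoechst 33342 nuclear stain after formaldehyde fixation; human HepG2 line exposed 1 hr to compounds at 0.39–200 uM in 0.5% DMSO, with bidirectional curve fitting relative to DMSO.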

[5] = APR_HepG2_MitoticArrest_1hr: Apredica 1-hour HepG2 Assay for Mitotic Arrest (AID 2282672); settings: high-content imaging, actives raise or lower the signal
Method in brief: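 Ten-point concentration series (0.39 to 200 uM, duplicates, 0.5% v/v DMSO) applied to human HepG2 liver cells for 1 hr. High-content imaging of phospho-histone H3 and Hoechst-stained nuclei after fixation and permeabilization; DMSO-normalised bidirectional fit.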

[6] = APR_HepG2_P-H2AX_1hr: Apredica 1-hour HepG2 Assay for H2AX Phosphorylation (AID 2282673); settings: high-content imaging, actives raise or lower the signal
Method in brief: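 Phospho-H2A.x immunofluorescence (1:200, FITC secondary) plus Hoechst nuclear stain, quantified by high-content imaging in HepG2 after 1 hr compound exposure. Ten concentrations, 0.39 to 200 uM, in duplicate with 0.5% DMSO; fit both directions against DMSO.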

[7] = APR_HepG2_MitoMembPot_1hr: Apredica 1-hour HepG2 Assay for Mitochondrial Membrane Potential (AID 2282675); settings: imaging, actives raise or lower the signal
Method in brief: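 Mitochondrial membrane potential read as MitoTracker Red CMXRos intensity by automated imaging of fixed HepG2 cells. Dye at 250 nM for 30 min pre-fixation; compounds 0.39 to 200 uM for 1 hour, duplicate wells, 0.5% DMSO.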

[8] = APR_HepG2_NuclearSize_24hr: Apredica 24-hour HepG2 Assay for Nuclear Size (AID 2282907); settings: high-content imaging, actives raise or lower the signal
Method in brief: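 After fixation and permeabilization, 24-hr-treated HepG2 cells were stained with Hoechst 33342 and imaged on an ArrayScan (20x). Doses spanned 0.39–200 uM in duplicate. Nuclear diameter changes in either direction were fitted relative to 0.5% DMSO controls.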

[9] = APR_HepG2_CellLoss_24hr: Apredica 24-hour HepG2 Assay for Cell Loss (AID 2282908); settings: high-content imaging;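 for AC50: fit in both directions so a hit may be cell loss or gain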
Method in brief: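 Duplicate wells received compound at ten concentrations (0.39–200 uM; final DMSO 0.5% v/v). After fixation with formaldehyde, nuclei stained with Hoechst 33342 were imaged at 20x. Loss or gain of cell count was fitted relative to DMSO controls.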

[10] = APR_HepG2_MicrotubuleCSK_24hr: Apredica 24-hour HepG2 Assay for Microtubule CSK Stabilty (AID 2282909); settings: HepG2 microtubule cytoskeleton imaging, actives raise or lower the signal
Method in brief: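 Microtubule stability is scored from tubulin immunofluorescence in fixed HepG2 cells imaged at 20x. Cells receive ten compound concentrations up to 200 uM for 24 h; taxol and DMSO serve as positive and negative controls.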

[11] = APR_HepG2_MitoMembPot_24hr: Apredica 24-hour HepG2 Assay for Mitochondrial Membrane Potential (AID 2282911); settings: imaging, actives raise or lower the signal
Method in brief: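 HepG2 human liver cells were exposed 24 hr to compounds at 0.39–200 uM (final DMSO 0.5% v/v) in duplicate. MitoTracker Red CMXRos (250 nM, 30 min) was loaded before formaldehyde fixation; fluorescence was imaged by ArrayScan HCS and fitted bidirectionally versus DMSO.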

[12] = APR_HepG2_MitoMass_24hr: Apredica 24-hour HepG2 Assay for Mitochondrial Mass (AID 2282912); settings: high-content imaging, actives raise or lower the signal
Method in brief: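 Readout: fluorescence of MitoTracker Red CMXRos (250 nM, added 30 min pre-fixation) in fixed HepG2 cells imaged by HCS. Exposure lasted 24 hr at 0.39–200 uM; increases and decreases were both fitted relative to DMSO.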

[13] = APR_HepG2_CellCycleArrest_72hr: Apredica 72-hour HepG2 Assay for Cell Cycle Arrest (AID 2282914); settings: high-content imaging, actives raise or lower the signal
Method in brief: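 HepG2 cells were exposed to compounds at 0.39–200 uM (0.5% v/v DMSO final, duplicates) for 72 hr, fixed in 3.7% formaldehyde, permeabilized and stained with Hoechst 33342. Nuclear DNA content was quantified by high-content imaging; gain or loss of signal was fitted bidirectionally against DMSO.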

[14] = APR_HepG2_CellLoss_72hr: Apredica 72-hour HepG2 Assay for Cell Loss (AID 2282915); settings: high-content imaging
Method in brief: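 HepG2 cells were exposed for 72 hr to compounds at 0.39–200 uM (ten concentrations, duplicate) in 0.5% v/v final DMSO. Nuclei were stained with Hoechst 33342 after 3.7% formaldehyde fixation, imaged at 20x, and counted; fits bidirectional versus DMSO.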

[15] = APR_HepG2_CellCycleArrest_24hr: Apredica 24-hour HepG2 Assay for Cell Cycle Arrest (AID 2282905); settings: imaging, actives raise or lower the signal;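 note: cell cycle arrest scored as ratio of 2N to 4N nuclear DNA content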
Method in brief: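 Step one: dose HepG2 with test compounds, 0.39–200 uM, 0.5% DMSO, 24 hr. Step two: fix, permeabilize, stain nuclei with Hoechst 33342. Step three: image six fields per well at 20x, quantify DNA content, fit bidirectionally relative to DMSO.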

[16] = APR_HepG2_MitoticArrest_24hr: Apredica 24-hour HepG2 Assay for Mitotic Arrest (AID 2282910); settings: high-content imaging, actives raise or lower the signal
Method in brief: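 Treatment lasted 24 hr in the human HepG2 line at 0.39–200 uM, solvent held at 0.5% DMSO. Fixed cells were stained with Hoechst 33342 and anti-phospho-histone H3, imaged at 20x, and analysed by gain- or loss-of-signal fitting against DMSO.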

[17] = APR_HepG2_MicrotubuleCSK_1hr: Apredica 1-hour HepG2 Assay for Microtubule CSK Stabilty (AID 2282669); settings: HepG2 microtubule cytoskeleton imaging, actives raise or lower the signal
Method in brief: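 Alpha-tubulin immunofluorescence, imaged by automated high-content microscopy with Hoechst nuclear segmentation, measured cytoskeletal change after 1 h dosing of HepG2 at 0.39–200 uM in 0.5% DMSO. Activity fitted in both directions relative to DMSO.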

[18] = APR_HepG2_StressKinase_1hr: Apredica 1-hour HepG2 Assay for Stress Kinase (AID 2282906); settings: HepG2 stress kinase (phospho-c-Jun) imaging, actives raise or lower the signal
Method in brief: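 High-content imaging of phospho-c-Jun immunostaining (with Hoechst nuclear identification) after a 1 h exposure of HepG2 cells to 10 concentrations from 0.39 to 200 uM, final DMSO 0.5%. Fitted bidirectionally against DMSO.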

[19] = APR_HepG2_MitoMass_1hr: Apredica 1-hour HepG2 Assay for Mitochondrial Mass (AID 2282674); settings: high-content imaging, actives raise or lower the signal
Method in brief: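 Mitochondrial mass is taken from MitoTracker Red CMXRos (250 nM, 30 min, pre-fixation) fluorescence imaged at 20x in HepG2 cells. Exposure lasted 1 hr across ten concentrations, 0.39 to 200 uM, 0.5% DMSO; DMSO baseline, bidirectional fitting.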

Measured: AC50

Cc1nn(C)c(Oc2ccccc2)c1C=NOCc1ccc(C(=O)OC(C)(C)C)cc1
active: [2] 4.39 nM | [9] 6.62 µM | [13] 19.8 µM | [14] 19.8 µM
not listed: [15] | [16] | [17] | [18] | [19]
inactive: all other assays above

CCCCC(CC)CN1C(=O)C2C3C=CC(C3)C2C1=O (stereo not given)
active: [10] 72.3 µM | [14] 93.2 µM
not listed: [15] | [16] | [17] | [18] | [19]
inactive: all other assays above

CCCCOCCOCCOCc1cc2c(cc1CCC)OCO2
active: [10] 70 µM | [13] 45 µM | [14] 85.8 µM
not listed: [2] | [15] | [16] | [17] | [18] | [19]
inactive: all other assays above

CC(=O)S[C@@H]1CC2=CC(=O)CC[C@]2(C)[C@H]2CC[C@@]3(C)[C@@H](CC[C@@]34CCC(=O)O4)[C@H]12
inactive: [2] | [8] | [10]
active: [2] 10.7 µM and 174 nM | [15] 37.4 µM | [9] 54.6 µM | [16] 30.2 µM | [11] 82.3 µM | [12] 29.1 µM | [13] 44.1 µM | [14] 39.3 µM

COC(=O)c1ccccc1C(=O)O
not listed: [1] | [15] | [16] | [19]
inactive: all other assays above

CCOC(=O)[C@H](C)Oc1ccc(Oc2nc3ccc(Cl)cc3o2)cc1
active: [11] 96.7 µM | [14] 117 µM
not listed: [2] | [15] | [16] | [17] | [18]
inactive: all other assays above

OB(O)O
not listed: [1] | [15] | [17] | [18] | [19]
inactive: all other assays above
